Among the test systems are TYRO3; ULK1; ULK2; ULK3; VRK2; WEE1; WEE2; WNK1; WNK2; WNK3; WNK4.
What all share (conditions): concentration: 1 μM,replicates: in singlicate; n = 1
The test system of test [1] is TYK2(JH2domain-pseudokinase).
For another test, the system named is T1, VEGFR2.
T1 construct: gene KDR

The next test has as its system T2, VPS34.
T2 construct: gene PIK3C3

The next test has as its system T3, YANK1.
T3 construct: gene STK32A

The test system of a further test is T4, YANK2.
T4 construct: gene STK32B

A further test concerns T5, YANK3.
T5 construct: gene STK32C

Another test deals with T6, YES.
T6 construct: gene YES1

For another test, the system named is T7, YSK1.
T7 construct: gene STK25

In a further test the test system is T8, YSK4.
T8 construct: gene MAP3K19

From publication PMC5540273 (PLoS ONE, 2017) come the findings set out here.
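Further: KINOMEscan kinase panel screen.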

Regarding `Cc1n[nH]c2cc(Nc3ccnc(Nc4cccc(CN5CCOCC5)c4)n3)ccc12` [GW682569], the “%Inh” value in [1] stood at 99.2%; in the test on TYRO3, 0%; in the test on ULK1 it was 1%; with ULK2 it was 0%; with ULK3, 55%; in the test on VEGFR2, 45%. The “%Inh” value turned out to be 18% in the test with VPS34; 27% in the test on VRK2; 10% in the test on WEE1; 0% with WEE2; 8% in the test on WNK1; 19% with WNK2. The “%Inh” value came to 21% in the test with WNK3; 32% in the test on WNK4; 9% with YANK1; 0% with YANK2; 3% in the test on YANK3; 22% in the test with YES. Also, the “%Inh” value with YSK1 is recorded as 10%; in the test on YSK4 it was 90%.

With `COc1cc2c(Nc3ccc(NC(=O)c4ccccc4)cc3)ncnc2cc1OCCCN1CCOCC1` [GSK301329], the “%Inh” value in [1] amounted to 0%; with TYRO3 it was 13%; in the test with ULK1, 7%; in the test with ULK2 it was 0%; with ULK3 it was 13%; with VEGFR2, 6%. Also, the “%Inh” value is reported as 2% in the test on VPS34; 0% in the test with VRK2; 19% with WEE1; 9% in the test with WEE2; 1% with WNK1; 31% with WNK2. Also, the “%Inh” value in the test on WNK3 is reported as 12%; in the test on WNK4, 0%; with YANK1 it was 14%; in the test with YANK2, 0%; in the test on YANK3, 10%; in the test on YES, 46%. In addition, the “%Inh” value came to 6% with YSK1 and 12% in the test with YSK4.

Consider `CC(C)S(=O)(=O)N1CCN(Cc2ccc3c(c2)nc(NC(=O)c2ccsc2)n3C[C@H](O)c2ccccc2)CC1` [GW635815], for which the “%Inh” value in test [1] is 8%; with TYRO3, 31%; in the test with ULK1, 82%; in the test on ULK2, 60%; with ULK3, 92.1%; in the test with VEGFR2, 3%. In addition, the “%Inh” value with VPS34 was 18%; in the test on VRK2 it was 11%; in the test with WEE1, 29%; in the test on WEE2, 6%; in the test on WNK1, 3%; with WNK2, 0%. The “%Inh” value in the test on WNK3 turned out to be 18%; with WNK4 it was 0%; with YANK1, 1%; in the test on YANK2 it was 0%; in the test with YANK3 it was 5%; with YES it was 86%. In addition, the figures for the “%Inh” value in the test on YSK1 and with YSK4 were 0% and 90.6%, respectively.

For `O=C(NOCC1CC1)c1cc(Br)c(F)c(F)c1Nc1ccc(I)cc1Cl`, the “%Inh” value in test [1] is 0%; in the test with TYRO3 it was 0%; in the test on ULK1 it was 0%; in the test with ULK2, 0%; in the test with ULK3 it was 10%; in the test with VEGFR2 it was 0%. Besides, the “%Inh” value with VPS34, in the test on VRK2, with WEE1, in the test with WEE2, with WNK1 and in the test with WNK2 was 0% throughout. Moreover, the “%Inh” value in the test with WNK3 was 0%; in the test with WNK4, 16%; with YANK1, 0%; in the test with YANK2, 0%; in the test on YANK3 it was 2%; with YES, 0%. For the same compound, the “%Inh” value with YSK1 and in the test with YSK4 was 0% each time.

Take `Cn1ccc2ncnc(Oc3ccc(NC(=O)Nc4cncc(C(F)(F)F)c4)c(Cl)c3)c21`: the “%Inh” value in [1] came to 0%; in the test with TYRO3, 0%; in the test on ULK1 it was 0%; in the test on ULK2, 0%; with ULK3, 99.9%; with VEGFR2, 98.5%. The “%Inh” value in the test with VPS34 was 0%; with VRK2 it was 0%; in the test with WEE1, 0%; in the test with WEE2, 7%; with WNK1, 0%; in the test on WNK2, 0%. Moreover, the “%Inh” value is on record as 0% in the test with WNK3; 0% with WNK4; 0% with YANK1; 2% in the test with YANK2; 25% with YANK3; 0% with YES. The figures for the “%Inh” value in the test on YSK1 and in the test with YSK4 were 0% and 17%, respectively.

In the case of `COc1cccc(CNC(=O)NC2CCN(c3ccnc(Nc4cc(OC)c(OC)c(OC)c4)n3)C2)c1` (centres unmarked) [GSK1379765], the “%Inh” value in test [1] is reported as 43%; in the test with TYRO3, 0%; in the test on ULK1, 0%; in the test with ULK2, 0%; in the test with ULK3, 90%; with VEGFR2, 13%. Also, the “%Inh” value with VPS34 was 0%; in the test with VRK2 it was 0%; in the test on WEE1, 30%; in the test on WEE2, 9%; with WNK1, 4%; in the test with WNK2, 33%. The “%Inh” value in the test with WNK3 was determined as 34%; with WNK4, 43%; in the test with YANK1, 0%; with YANK2, 0%; with YANK3, 7%; in the test with YES, 7%. In addition, the figures for the “%Inh” value in the test on YSK1 and with YSK4 were 0% and 37%, respectively.

Turning to `C[C@@H](Oc1cc(-n2cnc3cc(-c4cnn(C)c4)ccc32)sc1C(N)=O)c1ccccc1Cl` [GSK580432], the “%Inh” value in test [1] is given as 0%; in the test on TYRO3 it was 11%; with ULK1, 14%; in the test on ULK2 it was 10%; with ULK3, 11%; in the test with VEGFR2 it was 61%. Also, the “%Inh” value in the test on VPS34 worked out at 74%; with VRK2, 0%; in the test with WEE1 it was 26%; with WEE2, 5%; in the test on WNK1 it was 62%; in the test with WNK2, 91.4%. Also, the “%Inh” value was 97.4% with WNK3; 33% in the test with WNK4; 25% in the test on YANK1; 0% in the test with YANK2; 13% in the test with YANK3; 73% in the test with YES. Also, the “%Inh” value in the test on YSK1 amounted to 31%; in the test with YSK4, 97.8%.

Turning to `Cc1ccc(C(=O)Nc2ccc(Oc3ccc4nc(NC(=O)C5CC5)cn4c3)c(F)c2)c(=O)n1-c1ccccc1`, the “%Inh” value in test [1] worked out at 0%; in the test with TYRO3, 81%; with ULK1 it was 0%; with ULK2, 0%; in the test on ULK3, 7%; in the test on VEGFR2 it was 99.1%. The “%Inh” value is 43% in the test on VPS34; 0% in the test on VRK2; 0% in the test with WEE1; 0% in the test on WEE2; 0% in the test with WNK1; 0% in the test with WNK2. Moreover, the “%Inh” value is 0% in the test with WNK3; 0% in the test on WNK4; 0% in the test on YANK1; 0% in the test with YANK2; 0% with YANK3; 71% in the test with YES. For the same compound, the “%Inh” value in the test on YSK1 and in the test on YSK4 was 0% throughout.

For the compound `CN1CCN(CCCNc2nccc(-c3c(-c4ccc(F)cc4)nn4cc(C(N)=O)ccc34)n2)CC1` [GW622475], the “%Inh” value is on record as 40% in test [1]; 0% in the test with TYRO3; 8% in the test on ULK1; 0% with ULK2; 0% with ULK3; 9% in the test with VEGFR2. Also, the “%Inh” value in the test on VPS34 is 19%; in the test with VRK2, 0%; in the test on WEE1, 2%; in the test with WEE2, 0%; with WNK1, 9%; in the test with WNK2 it was 8%. For the same compound, the “%Inh” value in the test with WNK3 is 20%; with WNK4, 14%; in the test with YANK1 it was 20%; in the test on YANK2 it was 17%; with YANK3, 16%; in the test on YES it was 24%. Moreover, the “%Inh” value with YSK1 was determined as 22%; in the test on YSK4 it was 14%.

In the case of `CS(=O)(=O)Nc1ccc(-c2ccnc3[nH]ccc23)cc1` [GSK993273], the “%Inh” value in test [1] is 24%; in the test on TYRO3, 0%; with ULK1, 64%; with ULK2, 10%; in the test with ULK3, 95.4%; with VEGFR2, 48%. The “%Inh” value in the test on VPS34 is 31%; in the test with VRK2, 0%; with WEE1, 5%; in the test with WEE2, 0%; in the test on WNK1, 13%; in the test on WNK2, 14%. Also, the “%Inh” value with WNK3 was determined as 9%; in the test with WNK4 it was 0%; in the test with YANK1, 12%; in the test with YANK2, 0%; in the test with YANK3 it was 20%; in the test on YES it was 8%. Moreover, the “%Inh” value was found to be 51% in the test on YSK1 and 96.5% with YSK4.
